Experimental findings from PubChem BioAssay (NCATS) are described below.

Records with an inconclusive call do not appear. Calls of active or inactive are those of the source. Unless noted, the call rests on the fitted dose curve; in most records, active means well fitted curve in the direction sought with a large enough effect; inconclusive means small, poorly fitted or top-dose-only effect, or another doubt; inactive means no such curve, though single readings can be large; an effect the other way counts as inactive or inconclusive.

Test [1] can be described thus: qHTS for Inhibitors of the Functional Ribonucleoprotein Complex (vRNP) of Lassa (LASV) Arenavirus: LASV Primary Screen - GLuc reporter signal (AID 1347082; calls by dose curve; tested in HEK293 reporter line; further: on the % scale 0 is the no-effect control and ±100 the full control effect; nearly all actives have a fitted effect of over 60% in size).
A short description of test [2]: qHTS for Inhibitors of the Functional Ribonucleoprotein Complex (vRNP) of Lassa (LASV) Arenavirus: Viability assay - alamar blue signal for LASV Primary Screen (AID 1347083; calls by dose curve; tested in HEK293 reporter line; further: on the % scale 0 is the no-effect control and ±100 the full control effect; nearly all actives have a fitted effect of over 80% in size).
Test [3] can be described thus: qHTS for Inhibitors of the Functional Ribonucleoprotein Complex (vRNP) of Lymphocytic Choriomeningitis Arenaviruses (LCMV): Viability assay - alamar blue signal for LCMV Primary Screen (AID 1347085; calls by dose curve; tested in HEK293 reporter line; further: on the % scale 0 is the no-effect control and ±100 the full control effect; nearly all actives have a fitted effect of over 80% in size).
The target in test [4] is Nucleoprotein (Lymphocytic choriomeningitis virus (strain Armstrong)) (UniProt P09992). As to the kind of experiment: qHTS for Inhibitors of the Functional Ribonucleoprotein Complex (vRNP) of Lymphocytic Choriomeningitis Arenaviruses (LCMV): LCMV Primary Screen - GLuc reporter signal (AID 1347086; calls by dose curve; further: on the % scale 0 is the no-effect control and ±100 the full control effect; nearly all actives have a fitted effect of over 70% in size).
Chain of Nucleoprotein (Lymphocytic choriomeningitis virus (strain Armstrong)) (P09992 whole entry, looked up): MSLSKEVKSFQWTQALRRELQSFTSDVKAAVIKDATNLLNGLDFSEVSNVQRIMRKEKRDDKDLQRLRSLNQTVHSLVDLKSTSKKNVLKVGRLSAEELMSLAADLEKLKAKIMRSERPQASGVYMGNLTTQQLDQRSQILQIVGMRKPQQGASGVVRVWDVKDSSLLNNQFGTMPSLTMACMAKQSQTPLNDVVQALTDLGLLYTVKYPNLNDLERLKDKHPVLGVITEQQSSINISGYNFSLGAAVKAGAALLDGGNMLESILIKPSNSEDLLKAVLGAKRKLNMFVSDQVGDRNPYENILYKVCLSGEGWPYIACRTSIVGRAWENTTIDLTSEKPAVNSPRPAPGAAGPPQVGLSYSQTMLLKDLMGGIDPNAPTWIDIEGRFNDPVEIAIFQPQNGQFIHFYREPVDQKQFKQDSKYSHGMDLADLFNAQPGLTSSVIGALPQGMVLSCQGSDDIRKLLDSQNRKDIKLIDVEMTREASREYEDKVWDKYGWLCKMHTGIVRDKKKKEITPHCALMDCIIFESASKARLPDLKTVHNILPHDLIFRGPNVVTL
A short description of test [5]: Confirmatory qHTS for small molecule stabilizers of the endoplasmic reticulum resident proteome: Secreted ER Calcium Modulated Protein (SERCaMP) assay (AID 1508628). Further: potency means the concentration at half of the fitted maximal effect; nearly all actives have a fitted effect of over 40% in size. An outline of the steps: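 SH-SY5Y cells stably expressing GLuc-SERCaMP, treated 16 h with compound (primary 1.53, 7.67, 38.3 uM; confirmation 11 concentrations, up to 76.6 uM), then 100 nM thapsigargin for 4 h. Secreted Gaussia luciferase in medium read by coelenterazine luminescence.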

A short description of test [6]: Cell Viability qHTS for small molecule stabilizers of the endoplasmic reticulum resident proteome (AID 1508629).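 Further: human SH-SY5Y neuroblastoma cells carrying the GLuc-SERCaMP reporter; compound exposure about 46 h in total before the viability read; on the % scale 0 is the no-effect control and ±100 the full control effect.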 The following applies: cell viability counter-screen, 100 nM thapsigargin for final 4 h.
Test [7] addresses Cytochrome P450 3A4 (Homo sapiens) (UniProt P08684). Description: qHTS Assay for Inhibitors and Substrates of Cytochrome P450 3A4 (AID 884). Further: on the % scale 0 is the no-effect control and ±100 the full control effect; nearly all actives have a fitted effect of over 50% in size. The method in brief: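 20 nM human CYP3A4 with 25 uM Luciferin-PPXE (at KM) in 200 mM KPO4, preincubated 10 min with compound; NADPH regeneration started a 60 min RT reaction. Luciferin detected by luminescence, normalized to 57 uM ketoconazole as full inhibition.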

Test [8] in a line: qHTS Assay for Lipid Storage Modulators (AID 1519; calls by dose curve; on activity change, negative = inhibition: on the % scale 0 is the no-effect control and ±100 the full control effect). The following applies: Drosophila S3 cells, BODIPY lipid droplet/cell ratio, laser cytometry, cells loaded with oleic acid; for activity change, negative = inhibition: at 57.5 µM (top of the series). The method in brief: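 Cells seeded at 5,000 per well were treated with compounds over a concentration series and loaded with oleic acid (400 uM, as added). Lipid droplet fluorescence (488 nm excitation, 500-530 nm channel) was read by laser-scanning cytometry and normalized to 20 uM Triacsin C.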

For test [9], the target named is Ubiquitin carboxyl-terminal hydrolase 1 (Homo sapiens) (UniProt O94782). Description: Inhibitors of USP1/UAF1: Pilot qHTS (AID 504865).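 Further: rhodamine fluorescence freed from ubiquitin-rhodamine substrate followed over time; top concentration of the series differs between compounds; on the % scale 0 is the no-effect control and ±100 the full control effect; nearly all actives have a fitted effect of over 35% in size.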 An outline of the steps:
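Enzyme-free wells gave the negative control, while test wells held 1nM USP1/UAF1 preincubated with compound for 15 min at room temperature. Ub-Rho at 150nM final started the reaction, and fluorescence at 480/540 nm was recorded kinetically.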

The target of test [10] is DNA dC->dU-editing enzyme APOBEC-3G (Homo sapiens) (UniProt Q9HC16). Description: qHTS for inhibitors of Vif-A3G interactions: Validation (AID 588379). Further: 0% is about no effect. An outline of the steps:
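HeLa cells stably expressing Vif and A3G-eYFP, 700 cells/well, incubated overnight at 37 deg C, then exposed to compound overnight at 37 deg C. Inhibition of Vif-mediated degradation read as increased yellow fluorescence (Ex 488/Em 500-530) by laser-scanning cytometry.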

For test [11], the target named is Cytochrome P450 2C9 (Homo sapiens) (UniProt P11712). Description: qHTS Assay for Inhibitors and Substrates of Cytochrome P450 2C9 (AID 883). Further: on the % scale 0 is the no-effect control and ±100 the full control effect; nearly all actives have a fitted effect of over 60% in size. The method in brief:
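A luminogenic readout tracked human CYP2C9 (10nM) converting deoxyluciferin (100uM, at KM) in 25mM KPO4 during 60 min at 37C with regenerated NADPH. Values normalized to 57uM sulphaphenazole as complete inhibition.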

Test [12] addresses Cytochrome P450 3A4 (Homo sapiens) (UniProt P08684). Description: qHTS Assay for Activators of Cytochrome P450 3A4 (AID 885). Further: potency means the concentration at half of the fitted maximal effect; nearly all actives have a fitted effect of over 65% in size. An outline of the steps: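 Human CYP3A4 (20 nM) with Luciferin-PPXE at 25 uM (its KM) in 200 mM KPO4; 10 min compound preincubation, then NADPH regeneration and 60 min reaction at RT. Luciferin read by luminescence; normalized to 57 uM ketoconazole full inhibition.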

In test [13] the target is Cytochrome P450 2D6 (Homo sapiens) (UniProt P10635). As to the kind of experiment: qHTS Assay for Inhibitors and Substrates of Cytochrome P450 2D6 (AID 891). Further: potency means the concentration at half of the fitted maximal effect; nearly all actives have a fitted effect of over 60% in size. An outline of the steps:
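Human CYP2D6 (5 nM) with 30 uM Luciferin-ME EGE (at Km) in 100 mM KPO4, compound preincubated 10 min, then NADPH regeneration system for 60 min at room temperature. Luciferin read by luminescence; normalized to 1.43 uM quinidine.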

Test [14] in a line: qHTS Assay for Identification of Small Molecule Antagonists for Thrombopoietin (TPO) Signaling Pathway (AID 918). Further: potency means the concentration at half of the fitted maximal effect; nearly all actives have a fitted effect of over 60% in size. The following applies: TPO-dependent cell signaling reporter, antagonist mode. An outline of the steps: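 Murine Ba/F3 cells expressing human TPO receptor and a Glycoprotein IIb promoter-luciferase reporter, IL-3-starved overnight, treated with compound plus TPO at EC50 (26 pM final). After 24 h at 37 C, luminescence read to detect inhibitors.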

The target of test [15] is Muscarinic acetylcholine receptor M1 (Rattus norvegicus) (UniProt P08482). Description: qHTS Assay for Antagonists of Acetylcholine Muscarinic M1 Receptor: Kinetic Measurement of Intracellular Calcium Response (AID 943). Further: potency means the concentration at half of the fitted maximal effect; nearly all actives have a fitted effect of over 75% in size. An outline of the steps:
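CHO cells expressing rat M1 receptor, Fluo-4 loaded, preincubated 10 min with compound, then stimulated with EC80 carbachol (100 nM final). Kinetic calcium fluorescence over 4 min; response taken as peak over basal signal.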

In test [16] the target is Alpha-galactosidase (Coffea arabica) (UniProt Q42656). Description: Counterscreen for Glucocerebrosidase Inhibitors: qHTS Assay for Coffee Bean alpha-Galactosidase at pH 4.5 (AID 957).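 Further: plate controls were enzyme alone for no effect and no enzyme for full effect.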 An outline of the steps: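 Coffee bean enzyme (2 nM) with 80 uM 4-methylumbelliferyl alpha-D-galactopyranoside in 50 mM citric acid, 0.005% Tween-20, pH 4.5, 20 min at room temperature; compounds 0.7 nM–77 uM. Stopped at pH 10, fluorescence 365/440 nm; AC50 from Hill fits.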
Chain of Alpha-galactosidase (Coffea arabica) (Q42656 whole entry, looked up): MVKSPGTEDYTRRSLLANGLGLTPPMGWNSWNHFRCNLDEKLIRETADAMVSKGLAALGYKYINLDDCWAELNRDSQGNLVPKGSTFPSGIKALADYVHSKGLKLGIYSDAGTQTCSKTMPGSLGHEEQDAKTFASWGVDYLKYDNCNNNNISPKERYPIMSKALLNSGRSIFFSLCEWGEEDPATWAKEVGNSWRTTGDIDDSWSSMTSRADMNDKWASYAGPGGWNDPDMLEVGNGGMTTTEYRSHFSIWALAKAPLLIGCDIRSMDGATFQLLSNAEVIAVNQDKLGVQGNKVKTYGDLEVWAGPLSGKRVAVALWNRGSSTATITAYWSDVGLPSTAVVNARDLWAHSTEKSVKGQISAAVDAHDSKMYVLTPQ

Test [17] shares this target. As to the kind of experiment: Counterscreen for Glucocerebrosidase Inhibitors: qHTS Assay for Coffee Bean alpha-Galactosidase at pH 5.9 (AID 998).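 Further: plate controls were uninhibited enzyme for no effect and no-enzyme basal signal for full effect.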 An outline of the steps:
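Green coffee bean enzyme (2 nM final) was incubated with compounds (0.7 nM–77 uM) and 4-methylumbelliferyl alpha-D-galactopyranoside (80 uM) in citrate buffer pH 5.9, 20 min at room temperature. High-pH stop; fluorescence 365/440 nm; AC50 from Hill fits.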

Test [18] in a line: qHTS for differential inhibitors of proliferation of Plasmodium falciparum line 7G8 (AID 1815).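 Further: potency means the concentration at half of the fitted maximal effect; parasite growth measured after three days of incubation.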
Test [19] can be described thus: qHTS for differential inhibitors of proliferation of Plasmodium falciparum line GB4 (AID 1816).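 Further: potency means the concentration at half of the fitted maximal effect; parasite growth measured after 72 h incubation.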 The following applies: Potency: Plasmodium falciparum GB4 proliferation inhibition.
Test [20] in a line: qHTS for differential inhibitors of proliferation of Plasmodium falciparum line 3D7 (AID 1876). Further: potency means the concentration at half of the fitted maximal effect.
Test [21] can be described thus: qHTS for differential inhibitors of proliferation of Plasmodium falciparum line D10 (AID 1877).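 Further: potency means the concentration at half of the fitted maximal effect; parasites grown with compound for 72 h before DNA staining.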
Test [22] is described as follows: qHTS for differential inhibitors of proliferation of Plasmodium falciparum line Dd2 (AID 1882). Further: potency means the concentration at half of the fitted maximal effect; nearly all actives have a fitted effect of over 65% in size. The following applies: Potency: Plasmodium falciparum Dd2 proliferation inhibition. An outline of the steps: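 Dd2-infected erythrocytes (0.3% parasitemia, 2.5% hematocrit final) incubated with compound 72 h at 37 C, 5% CO2; lysed with saponin/Triton buffer containing SYBR Green I, incubated overnight in the dark, then read by fluorescence (485/535 nm). Normalized to 0.29 uM artemisinin and DMSO.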

Test [23] is described as follows: qHTS for differential inhibitors of proliferation of Plasmodium falciparum line W2 (AID 1883).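 Further: potency means the concentration at half of the fitted maximal effect; parasites grown with compound for 72 h before lysis and staining.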 The following applies: Potency: Plasmodium falciparum W2 proliferation inhibition.
Test [24] in a line: qHTS for differential inhibitors of proliferation of Plasmodium falciparum line HB3 (AID 1886).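 Further: potency means the concentration at half of the fitted maximal effect; parasites grown with compound for 72 h before SYBR Green readout.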 The following applies: Potency: Plasmodium falciparum HB3 proliferation inhibition.
Test [25] can be described thus: High Content Imaging Cell-Based qHTS for Inhibitors of the mTORC1 Signaling Pathway in MEF Cells (AID 2667). Further: potency means the concentration at half of the fitted maximal effect. The method in brief:
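MEF (Tsc2-/-, p53-/-, WT Tsc2 re-expressed); cpd 24 h, 37 °C; PFA fix; Alexa-488 anti-p-rpS6 Ser235/236, PI, Hoechst; IN Cell imaging; Hoechst/Alexa-488 intensity ratio; % active cells, thresholds set from rapamycin and DMSO wells.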

Test [26] concerns the target M-phase phosphoprotein 8 (Homo sapiens) (UniProt Q99549). Description: qHTS Validation Assay for Inhibitors for MPP8 Chromodomain Interactions with Methylated Histone Tails (AID 488949).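 Further: 50 nM MPP8 with 50 nM peptide preformed then compounds added for 30 min; AlphaScreen signal from MPP8 chromodomain bound to biotinylated H3K9me3 peptide; top concentration of the series differs between compounds; on the % scale 0 is the no-effect control and ±100 the full control effect; nearly all actives have a fitted effect of over 55% in size.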 The method in brief:
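Chemiluminescent proximity assay: histidine-tag capture via nickel acceptor beads, biotin peptide via streptavidin donor beads. Protein and peptide each at 50 nM, pH 7.4, with 30 min incubations at room temperature for complex formation, compound exposure and bead binding.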

Test [27] has as its target D(1A) dopamine receptor (Homo sapiens) (UniProt P21728). Description: HTS Assay for Allosteric Agonists of the Human D1 Dopamine Receptor: Primary Screen for Potentiators (AID 488982). Further: 0% is about no effect. The method in brief:
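Tetracycline-induced HEK293 T-REx cells force-coupled to calcium signalling were incubated overnight at 30 C and dye-loaded at room temperature. Calcium flux over 180 s after compound addition flagged agonists; a further 180 s read after EC20 dopamine flagged potentiators.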

Test [28] is described as follows: Inducers of the Endoplasmic Reticulum Stress Response (ERSR) in human glioma: Validation (AID 504836). Further: 0% is about no effect. An outline of the steps:
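Stably transfected U87-MG human glioma cells carrying a GRP78-based luminescent sensor were seeded at 1000 cells/well, pin-dosed with compounds and incubated 16 h. Luciferase reagent was then added, and end-point luminescence was read after 10 min at room temperature.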

For test [29], the target named is Voltage-gated inwardly rectifying potassium channel KCNH2 (Homo sapiens) (UniProt Q12809). Description: qHTS Assay for Small Molecule Inhibitors of the Human hERG Channel Activity (AID 588834).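 Further: potency means the concentration at half of the fitted maximal effect; lower thallium flux fluorescence means stronger hERG block; nearly all actives have a fitted effect of over 50% in size.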 An outline of the steps: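 Blockade is seen as reduced FluxOR thallium-flux fluorescence in U2OS cells expressing hERG from a BacMam construct, in Opti-MEM with 2% FCS. Concentration-response data fitted to the Hill equation for AC50.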
Chain of Voltage-gated inwardly rectifying potassium channel KCNH2 (Homo sapiens) (Q12809 whole entry, looked up): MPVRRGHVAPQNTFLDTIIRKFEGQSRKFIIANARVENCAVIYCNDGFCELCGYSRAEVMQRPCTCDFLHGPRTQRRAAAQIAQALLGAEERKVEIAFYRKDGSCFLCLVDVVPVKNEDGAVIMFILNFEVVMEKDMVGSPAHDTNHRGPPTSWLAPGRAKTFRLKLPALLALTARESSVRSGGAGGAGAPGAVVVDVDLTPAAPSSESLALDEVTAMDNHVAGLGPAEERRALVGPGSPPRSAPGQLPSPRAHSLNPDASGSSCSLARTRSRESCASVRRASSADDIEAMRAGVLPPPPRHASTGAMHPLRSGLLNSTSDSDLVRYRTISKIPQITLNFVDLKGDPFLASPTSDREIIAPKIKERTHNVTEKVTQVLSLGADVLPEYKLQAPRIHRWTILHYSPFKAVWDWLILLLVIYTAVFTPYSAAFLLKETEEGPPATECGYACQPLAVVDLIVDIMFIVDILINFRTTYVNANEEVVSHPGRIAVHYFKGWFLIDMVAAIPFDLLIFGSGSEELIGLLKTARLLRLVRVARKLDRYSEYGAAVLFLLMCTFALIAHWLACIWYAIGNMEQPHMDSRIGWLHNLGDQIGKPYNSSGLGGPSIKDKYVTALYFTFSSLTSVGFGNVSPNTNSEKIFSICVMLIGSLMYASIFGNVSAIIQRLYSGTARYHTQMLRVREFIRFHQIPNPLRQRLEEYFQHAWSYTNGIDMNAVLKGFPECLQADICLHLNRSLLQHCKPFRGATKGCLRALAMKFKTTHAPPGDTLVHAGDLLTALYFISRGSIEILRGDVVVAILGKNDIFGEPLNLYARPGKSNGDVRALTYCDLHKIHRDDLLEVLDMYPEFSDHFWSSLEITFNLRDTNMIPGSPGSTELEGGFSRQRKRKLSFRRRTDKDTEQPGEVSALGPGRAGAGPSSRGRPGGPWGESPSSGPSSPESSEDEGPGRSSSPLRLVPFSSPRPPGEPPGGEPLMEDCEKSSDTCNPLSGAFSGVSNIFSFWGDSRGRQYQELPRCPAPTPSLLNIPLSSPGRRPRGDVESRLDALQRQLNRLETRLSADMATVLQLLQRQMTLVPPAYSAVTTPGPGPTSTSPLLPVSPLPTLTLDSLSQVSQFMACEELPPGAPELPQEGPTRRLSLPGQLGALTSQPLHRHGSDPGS

[30] abbreviates: measured here: cell count channel max response.
The mark [31] stands for this setting: measured here: lipid channel max response.

Chain of Cytochrome P450 3A4 (Homo sapiens) (P08684 whole entry, looked up): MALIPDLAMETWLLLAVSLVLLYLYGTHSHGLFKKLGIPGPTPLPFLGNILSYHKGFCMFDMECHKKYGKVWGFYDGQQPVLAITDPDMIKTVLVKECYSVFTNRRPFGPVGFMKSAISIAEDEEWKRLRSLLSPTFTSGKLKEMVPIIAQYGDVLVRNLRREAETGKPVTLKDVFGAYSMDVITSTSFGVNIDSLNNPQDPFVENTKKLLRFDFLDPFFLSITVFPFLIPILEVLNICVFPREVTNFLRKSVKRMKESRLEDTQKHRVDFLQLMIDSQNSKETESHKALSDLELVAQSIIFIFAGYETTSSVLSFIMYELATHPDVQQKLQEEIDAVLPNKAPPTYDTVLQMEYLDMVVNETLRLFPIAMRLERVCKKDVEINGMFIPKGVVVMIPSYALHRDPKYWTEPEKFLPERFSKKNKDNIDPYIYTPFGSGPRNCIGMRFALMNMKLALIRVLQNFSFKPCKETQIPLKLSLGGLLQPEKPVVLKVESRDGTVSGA
Chain of DNA dC->dU-editing enzyme APOBEC-3G (Homo sapiens) (Q9HC16 whole entry, looked up): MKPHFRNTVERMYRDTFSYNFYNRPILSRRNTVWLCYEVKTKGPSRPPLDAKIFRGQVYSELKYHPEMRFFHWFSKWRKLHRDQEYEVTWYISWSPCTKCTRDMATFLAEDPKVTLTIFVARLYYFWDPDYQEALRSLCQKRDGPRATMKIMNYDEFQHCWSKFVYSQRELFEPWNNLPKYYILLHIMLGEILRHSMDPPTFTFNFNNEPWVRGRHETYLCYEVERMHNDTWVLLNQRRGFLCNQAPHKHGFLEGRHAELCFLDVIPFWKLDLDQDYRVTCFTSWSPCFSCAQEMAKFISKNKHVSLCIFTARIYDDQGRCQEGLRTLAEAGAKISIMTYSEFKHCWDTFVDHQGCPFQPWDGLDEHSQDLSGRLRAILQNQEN
Chain of Muscarinic acetylcholine receptor M1 (Rattus norvegicus) (P08482 whole entry, looked up): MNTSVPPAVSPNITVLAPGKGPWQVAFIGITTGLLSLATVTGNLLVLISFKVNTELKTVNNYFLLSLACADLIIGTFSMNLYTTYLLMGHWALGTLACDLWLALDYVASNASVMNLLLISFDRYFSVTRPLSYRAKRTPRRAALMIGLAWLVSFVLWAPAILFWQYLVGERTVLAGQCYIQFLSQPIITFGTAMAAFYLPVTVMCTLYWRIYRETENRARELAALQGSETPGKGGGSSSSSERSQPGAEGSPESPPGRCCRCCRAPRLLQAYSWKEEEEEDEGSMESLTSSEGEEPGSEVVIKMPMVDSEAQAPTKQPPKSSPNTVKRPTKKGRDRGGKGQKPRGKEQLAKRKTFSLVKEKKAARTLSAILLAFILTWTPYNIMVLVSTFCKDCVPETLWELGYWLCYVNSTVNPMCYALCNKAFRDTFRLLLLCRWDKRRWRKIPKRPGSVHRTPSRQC
Chain of Cytochrome P450 2C9 (Homo sapiens) (P11712 whole entry, looked up): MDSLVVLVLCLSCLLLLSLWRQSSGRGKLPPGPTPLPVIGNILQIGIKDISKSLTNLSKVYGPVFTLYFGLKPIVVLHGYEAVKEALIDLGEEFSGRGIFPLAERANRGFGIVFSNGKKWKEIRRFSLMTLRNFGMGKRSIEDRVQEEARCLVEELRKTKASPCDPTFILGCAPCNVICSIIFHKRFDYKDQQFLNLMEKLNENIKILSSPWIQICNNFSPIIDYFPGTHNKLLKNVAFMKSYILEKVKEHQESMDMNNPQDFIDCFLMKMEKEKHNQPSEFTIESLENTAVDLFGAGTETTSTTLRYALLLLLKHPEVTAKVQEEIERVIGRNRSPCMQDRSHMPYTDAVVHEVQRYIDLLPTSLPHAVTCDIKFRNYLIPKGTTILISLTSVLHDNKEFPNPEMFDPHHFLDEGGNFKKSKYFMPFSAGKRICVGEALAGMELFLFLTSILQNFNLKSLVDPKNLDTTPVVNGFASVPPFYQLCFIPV
Chain of D(1A) dopamine receptor (Homo sapiens) (P21728 whole entry, looked up): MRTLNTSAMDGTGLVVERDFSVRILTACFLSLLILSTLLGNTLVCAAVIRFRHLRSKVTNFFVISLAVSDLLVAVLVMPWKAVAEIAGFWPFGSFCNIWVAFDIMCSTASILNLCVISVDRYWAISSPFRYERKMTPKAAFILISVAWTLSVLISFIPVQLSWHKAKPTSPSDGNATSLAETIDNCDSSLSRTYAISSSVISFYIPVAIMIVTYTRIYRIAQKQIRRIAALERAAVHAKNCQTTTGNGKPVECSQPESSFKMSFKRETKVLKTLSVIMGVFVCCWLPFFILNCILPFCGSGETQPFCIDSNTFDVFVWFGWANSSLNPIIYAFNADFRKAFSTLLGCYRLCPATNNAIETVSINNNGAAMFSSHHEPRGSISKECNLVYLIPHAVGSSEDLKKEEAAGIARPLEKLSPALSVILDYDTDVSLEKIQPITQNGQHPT
Chain of Cytochrome P450 2D6 (Homo sapiens) (P10635 whole entry, looked up): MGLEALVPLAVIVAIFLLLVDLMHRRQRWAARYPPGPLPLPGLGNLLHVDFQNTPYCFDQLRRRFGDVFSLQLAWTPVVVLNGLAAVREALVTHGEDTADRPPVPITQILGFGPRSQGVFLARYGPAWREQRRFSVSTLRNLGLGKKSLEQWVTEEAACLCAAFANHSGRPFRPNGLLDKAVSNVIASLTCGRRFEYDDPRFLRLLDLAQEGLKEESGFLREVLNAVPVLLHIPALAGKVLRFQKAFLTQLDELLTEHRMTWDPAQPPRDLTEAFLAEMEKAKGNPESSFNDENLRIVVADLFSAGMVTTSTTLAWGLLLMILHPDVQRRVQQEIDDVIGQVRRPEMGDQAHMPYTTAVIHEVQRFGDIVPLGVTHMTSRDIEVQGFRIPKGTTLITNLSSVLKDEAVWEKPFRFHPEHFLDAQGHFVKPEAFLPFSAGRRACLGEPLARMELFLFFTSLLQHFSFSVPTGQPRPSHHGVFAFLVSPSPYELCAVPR

For the molecule `CN1C2CCC1CC(OC(=O)C1CCC(C(=O)OC3CC4CCC(C3)N4C)(c3ccccc3)c3ccccc31)C2` (stereo not drawn), the Potency result in [1], in [2], in [3] and in [4] was “inactive” throughout. For the same molecule, the Potency in [5] is 4.47 µM (active). In [6], the max response was -2.96% (inactive).

`CCC1CN2CCC1CC2C(O)c1ccnc2ccccc12` (stereo not drawn): the Potency result in test [7], in test [9], in test [10], in [1], in test [2] and in test [3] was “inactive” each time. The Potency entry in test [4] was “inactive”. Besides, the activity change, negative = inhibition in test [8] was -3.02% (inactive). Also, the max response in test [8] (setting [30]) was -1.23%; in test [8] (setting [31]) it was -3.67%.

In the case of `OC1(c2ccc(Cl)cc2)CCN(Cc2c[nH]c3ccccc23)CC1`, the Potency result in test [11], in test [7], in test [26], in test [27], in [1] and in test [2] was “inactive” in each case. The Potency result in test [3] and in [4] was “inactive” each time. The Potency in [12] is 2.51 µM (active); in [13], 0.316 µM (active); in test [14], 10 µM (active); in [15], 11.2 µM (active); in test [18], 7.08 µM (active); in test [19], 8.91 µM (active). The Potency in test [20] is 5.01 µM (active); in test [21], 10 µM (active); in test [22], 11.2 µM (active); in [23] it was 3.98 µM (active); in [24], 10 µM (active); in test [25], 2.33 µM (active). Also, the Potency in test [29] is 0.794 µM (active). In addition, the molecule was called inactive in test [16], in test [17] and in test [28]. Also, the activity change, negative = inhibition in test [8] is 1.03% (inactive). Also, the max response in test [8] (setting [30]) was -29.2%; in [8] (setting [31]), -25.1%.
